Consider 27 compounds from PubChem BioAssay.

The test system of assay [1] is Aerobactin synthetase IucA (Klebsiella pneumoniae). Briefly: IucA aerobactin synthetase inhibitors, biochemical, Tocris library, absorbance (AID 1345561; call rule not given here;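 further: 100% = enzyme without compound and 0% = no enzyme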). Conditions: purified IucA enzyme assay, absorbance (OD) read-out; stronger effect = lower value;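 tested at 8 µM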.
Assay [2] is described as follows: sensitizers of A549 cells to miR-34 induction, primary screen, imaging, A549 dox-inducible miR-34, nuclei and caspase counts (AID 1347080). Conditions: A549 miR-34 inducible, Hoechst nuclei count, 48 h.
Assay [3] can be described thus: viability rescue of complex I mutant cybrids, primary screen, cell-based, galactose medium, ATP luminescence (AID 1645843;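 active means z-score of at least 1.8 in each of two replicates, scored against plate mean and spread of sample wells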;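 further: positive z means more ATP and so rescue of galactose-driven cybrid death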). The conditions noted are these: complex I mutant cybrid cells, 72 h, stronger effect = higher value.
[4] abbreviates: stronger effect = lower value, cell number ratio, induced over uninduced.
[5] abbreviates: measured here: relative caspase fold change +Dox/-Dox.
[6] abbreviates: measured here: total cells with miR-34 induction, stronger effect = lower value.
[7] abbreviates: measured here: total cells without miR-34 induction.

Where “and” joins values, the source holds several entries; their conditions need not be identical. Equal values may be shown once. Calls of active or inactive are those of the source.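 How the source made its calls, unless noted: active means compounds whose cell count with miR-34 switched on is under 0.7 times the count with it off; inactive means the rest.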

Regarding `Cc1cc(C)c(S(=O)(=O)Nc2cccc(C(F)(F)F)c2)c(C)c1`, the remaining activity in assay [1] is 107% (inactive). For the same compound, the values for the fold change in assay [2] (setting [4]) and in assay [2] (setting [5]) were 0.995 (inactive) and 0.922, respectively. The cell count in assay [2] (setting [6]) was 5690; in assay [2] (setting [7]), 5720. Further, in assay [3], the z-score is -0.605 (inactive).

`NC(=NC1C2CC3CC(C2)CC1C3)Nc1ccc(I)cc1` (configuration not stated): the remaining activity in assay [1] was 126% (inactive). The fold change in assay [2] (setting [4]) was 1.12 (inactive); in assay [2] (setting [5]), 0.649. In addition, the values for the cell count in assay [2] (setting [6]) and in assay [2] (setting [7]) were 2830 and 2540, respectively. In addition, the z-score in assay [3] was -0.39 (inactive).

Consider `COC(=O)C1=C(C)NC(C)=C(C(=O)OCCSc2ccccc2)C1C` (configuration not stated), for which the remaining activity in assay [1] is 91.1% (inactive). Further, the fold change in assay [2] (setting [4]) is 0.923 (inactive) and 0.85 (inactive); in assay [2] (setting [5]) it was 0.923 and 0.966. For the same compound, the cell count in assay [2] (setting [6]) was 2710 and 6700; in assay [2] (setting [7]) it was 2930 and 7880. Besides, in assay [3], the z-score is -0.87 (inactive).

Take `Ic1cc(-c2ccccc2)ncn1`: the remaining activity in assay [1] was 120% (inactive). The fold change in assay [2] (setting [4]) is 0.965 (inactive); in assay [2] (setting [5]), 1.73. Besides, the cell count in assay [2] (setting [6]) was determined as 8200; in assay [2] (setting [7]) it was 8500. Further, the z-score in assay [3] was 0.11 (inactive).

In the case of `CC(C)Oc1cccc(-n2c(CCc3c[nH]c4ccc(Br)cc34)nc3ccccc3c2=O)c1`, the remaining activity in assay [1] was 110% (inactive). Moreover, the fold change is 1.07 (inactive) in assay [2] (setting [4]) and 0.884 in assay [2] (setting [5]). Also, the cell count in assay [2] (setting [6]) came to 6620; in assay [2] (setting [7]) it was 6200. Moreover, in assay [3], the z-score was -1.18 (inactive).

As to `CC(C)(C)c1cc(C(=O)/C=C/c2ccc(C(=O)O)cc2)cc(C(C)(C)C)c1`, the remaining activity in assay [1] is 108% (inactive). The fold change was 1.11 (inactive) in assay [2] (setting [4]) and 1.56 in assay [2] (setting [5]). Further, the cell count in assay [2] (setting [6]) was found to be 1370; in assay [2] (setting [7]), 1240. The z-score in assay [3] is -0.69 (inactive).

For the compound `NCCCCCc1cnc[nH]1`, in assay [1], the remaining activity is 118% (inactive). Also, the fold change is 0.92 (inactive) in assay [2] (setting [4]) and 0.639 in assay [2] (setting [5]). In addition, the cell count in assay [2] (setting [6]) is 9140; in assay [2] (setting [7]), 9930. The z-score in assay [3] is -0.155 (inactive).

With `Cc1nc2ccc(NC(=O)Nc3ccnc4cccnc34)cc2o1`, the remaining activity in assay [1] was 111% (inactive). The fold change in assay [2] (setting [4]) is 0.867 (inactive); in assay [2] (setting [5]) it was 0.84. For the same compound, the cell count stood at 7250 in assay [2] (setting [6]) and 8360 in assay [2] (setting [7]). For the same compound, in assay [3], the z-score is 1.19 (inactive).

As for `COc1ccc(-n2[nH]c3c4c(ncc3c2=O)CCCCC4)cc1`, the remaining activity in assay [1] is 115% (inactive). Besides, the fold change was 0.906 (inactive) in assay [2] (setting [4]) and 1.8 in assay [2] (setting [5]). Also, the cell count turned out to be 8550 in assay [2] (setting [6]) and 9440 in assay [2] (setting [7]). The z-score in assay [3] is 2.12 (active).

On to `O=C(O)c1c(Sc2ccccc2)c2cc(Cl)ccc2n1Cc1ccc(Cl)cc1`, for which the remaining activity in assay [1] is 122% (inactive). Further, the fold change in assay [2] (setting [4]) is 0.94 (inactive); in assay [2] (setting [5]), 1.45. The cell count was 6730 in assay [2] (setting [6]) and 7160 in assay [2] (setting [7]). The z-score in assay [3] was 1.25 (inactive).

Regarding `NCCCCCCCCCCNS(=O)(=O)c1cccc2c(Cl)cccc12`, the remaining activity in assay [1] was 98.7% (inactive). Also, the results for the fold change in assay [2] (setting [4]) and in assay [2] (setting [5]) were 0.827 (inactive) and 0.835, respectively. Besides, the cell count in assay [2] (setting [6]) is 5900; in assay [2] (setting [7]), 7130. In assay [3], the z-score is -1.11 (inactive).

On to `CC(=O)OCCNC(=O)c1cccnc1`, for which, in assay [1], the remaining activity was 106% (inactive). Moreover, the figures for the fold change in assay [2] (setting [4]) and in assay [2] (setting [5]) were 0.936 (inactive) and 0.614, respectively. Also, the values for the cell count in assay [2] (setting [6]) and in assay [2] (setting [7]) were 9480 and 10100, respectively. In addition, the z-score in assay [3] is 0.15 (inactive).

`N[C@@H]1CCN(O)C1=O`: the remaining activity in assay [1] is 121% (inactive). The fold change was 0.981 (inactive) in assay [2] (setting [4]) and 0.836 in assay [2] (setting [5]). For the same compound, the values for the cell count in assay [2] (setting [6]) and in assay [2] (setting [7]) were 9080 and 9260, respectively. Besides, the z-score in assay [3] is 0.66 (inactive).

Regarding `CCCN(C/C=C/I)C1CCc2cccc(O)c2C1` (configuration not stated), the remaining activity in assay [1] is 123% (inactive). For the same compound, the fold change was 0.893 (inactive) in assay [2] (setting [4]) and 1.14 in assay [2] (setting [5]). The cell count in assay [2] (setting [6]) is 8040; in assay [2] (setting [7]), 9000. Also, the z-score in assay [3] is -0.945 (inactive).

As to `COc1cccc(NC(=O)/C=C/c2ccc(Cl)cc2)c1`, the remaining activity in assay [1] is 93.6% (inactive). The fold change in assay [2] (setting [4]) was 0.9 (inactive); in assay [2] (setting [5]), 1.32. Moreover, the cell count in assay [2] (setting [6]) is 5860; in assay [2] (setting [7]), 6510. Besides, in assay [3], the z-score was 0.75 (inactive).

As to `Cc1ccc(NC(=O)C(C)C)cc1C1CCN(Cc2ccc(Oc3ccc(F)c(F)c3)cc2)CC1`, the remaining activity in assay [1] was 107% (inactive). The results for the fold change in assay [2] (setting [4]) and in assay [2] (setting [5]) were 1.03 (inactive) and 0.737, respectively. The results for the cell count in assay [2] (setting [6]) and in assay [2] (setting [7]) were 1330 and 1290, respectively. For the same compound, in assay [3], the z-score was -0.705 (inactive).

As to `Cc1ccccc1N=Nc1ccc(NC(=O)c2ccnn2C)c(C)c1`, the remaining activity in assay [1] was 109% (inactive). In addition, the fold change in assay [2] (setting [4]) was 0.919 (inactive); in assay [2] (setting [5]), 0.67. Also, the cell count in assay [2] (setting [6]) was found to be 5460; in assay [2] (setting [7]), 5950. Also, in assay [3], the z-score was -0.675 (inactive).

In the case of `Cc1ccccc1N1CCN(S(=O)(=O)CC23CCC(C[C@@H]2NC(=O)[C@@H](N)CCS(C)(=O)=O)C3(C)C)CC1` (some centres not stated), in assay [1], the remaining activity was 82.6% (inactive). Further, the fold change in assay [2] (setting [4]) is 0.868 (inactive); in assay [2] (setting [5]), 1.54. For the same compound, the values for the cell count in assay [2] (setting [6]) and in assay [2] (setting [7]) were 7420 and 8540, respectively. Moreover, in assay [3], the z-score is -0.14 (inactive).

For the compound `O=C(c1ccc2c(c1)OCO2)N1CCCCC1`, in assay [1], the remaining activity was 118% (inactive). The fold change is 0.987 (inactive) in assay [2] (setting [4]) and 0.905 in assay [2] (setting [5]). Besides, the cell count in assay [2] (setting [6]) was 9020; in assay [2] (setting [7]), 9140. Further, in assay [3], the z-score is -0.205 (inactive).

As for `Cc1ccc2c(=O)c3ccccc3n(CCCN)c2c1C`, the remaining activity in assay [1] was 96.6% (inactive). Moreover, the figures for the fold change in assay [2] (setting [4]) and in assay [2] (setting [5]) were 1.17 (inactive) and 1.36, respectively. Further, the figures for the cell count in assay [2] (setting [6]) and in assay [2] (setting [7]) were 2370 and 2020, respectively. Besides, the z-score in assay [3] was -0.58 (inactive).

Consider `O=C1NN(C(=O)Nc2ccc(Br)cc2)[C@@H](c2ccccc2)[C@@H]1c1ccccc1`, for which, in assay [1], the remaining activity was 127% (inactive). The values for the fold change in assay [2] (setting [4]) and in assay [2] (setting [5]) were 0.887 (inactive) and 0.737, respectively. For the same compound, the values for the cell count in assay [2] (setting [6]) and in assay [2] (setting [7]) were 9100 and 10300, respectively. In assay [3], the z-score was 0.225 (inactive).

In the case of `NC(N)=Nc1ccc(Cl)cc1`, the remaining activity in assay [1] was 81.8% (inactive). Besides, the fold change was 0.948 (inactive) in assay [2] (setting [4]) and 0.891 in assay [2] (setting [5]). Moreover, the cell count was found to be 8620 in assay [2] (setting [6]) and 9100 in assay [2] (setting [7]). Moreover, the z-score in assay [3] was -0.49 (inactive).

In the case of `Nc1nc(Nc2ccccc2)nc2c1ncn2[C@@H]1O[C@H](CO)[C@@H](O)[C@H]1O`, the remaining activity in assay [1] was 107% (inactive). The fold change was 0.978 (inactive) in assay [2] (setting [4]) and 0.752 in assay [2] (setting [5]). The cell count was 9880 in assay [2] (setting [6]) and 10100 in assay [2] (setting [7]). In addition, in assay [3], the z-score is -0.09 (inactive).

As for `c1ccc(C(O[C@@H]2CCCN(CCc3ccc4c(c3)OCO4)C2)c2ccccc2)cc1`, the remaining activity in assay [1] was 119% (inactive). Further, the values for the fold change in assay [2] (setting [4]) and in assay [2] (setting [5]) were 0.989 (inactive) and 1.1, respectively. Besides, the cell count in assay [2] (setting [6]) stood at 8350; in assay [2] (setting [7]) it was 8440. In addition, the z-score in assay [3] is -0.585 (inactive).

For the compound `N[C@H](C(=O)O)c1ccc(C(=O)O)c(O)c1`, in assay [1], the remaining activity was 95.5% (inactive). Also, the fold change in assay [2] (setting [4]) was 0.931 (inactive); in assay [2] (setting [5]) it was 0.823. Also, the cell count in assay [2] (setting [6]) turned out to be 8860; in assay [2] (setting [7]), 9520. For the same compound, the z-score in assay [3] is -0.145 (inactive).

Regarding `C[C@H](NC[C@H](O)CP(=O)(O)Cc1ccccc1)c1ccc(Cl)c(Cl)c1`, the remaining activity in assay [1] is 111% (inactive). The fold change was 0.949 (inactive) in assay [2] (setting [4]) and 1.04 in assay [2] (setting [5]). Also, the figures for the cell count in assay [2] (setting [6]) and in assay [2] (setting [7]) were 8740 and 9210, respectively. The z-score in assay [3] was 0.06 (inactive).

For `O=C(NCCCN1CCCCCC1)C(c1ccccc1)C1CCCCC1` (configuration not stated), the remaining activity in assay [1] is 115% (inactive). Further, the fold change in assay [2] (setting [4]) was 0.949 (inactive); in assay [2] (setting [5]), 0.832. Moreover, the results for the cell count in assay [2] (setting [6]) and in assay [2] (setting [7]) were 8370 and 8820, respectively. The z-score in assay [3] was -0.905 (inactive).

Usually remaining activity stands for the signal under treatment as a percentage of the control signal.
